We go through 16 molecules from PubChem BioAssay (NCI).

Molecules are shown by their SMILES. Compounds without any hit were thinned out: in the full panel of roughly 83,000, 20% have a hit.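 Single-concentration screen, 48 h exposure, 96-well plates. Endpoint: percent growth. Below 10 = active.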 Unmarked numbers belong to inactive results. Activity calls are given as the source filed them.

Some test systems named below: NCI-H23 lung; NCI-H226 lung; NCI-H460 lung; A549/ATCC NSCLC; 786-0 renal; COLO 205 colon; NCI-H522 lung; NCI-H322M lung; HOP-62 NSCLC; HOP-92 NSCLC.
Holding throughout (assay): NCI-60 one-dose screen, 48 h (100 = growth as untreated, 0 = no growth, -100 = all killed)
Holding throughout (settings): 10 µM

As to `Cc1ccc(-n2c(C)nn3c(=O)c4c5c(sc4nc23)CN(C)CC5)cc1`, the growth with NCI-H23 lung was 97.4%; in the test on NCI-H226 lung it was 98.3%; with NCI-H460 lung, 109%; in the test on A549/ATCC NSCLC it was 73.7%; with 786-0 renal it was 86.3%; in the test on COLO 205 colon, 103%.

`O=C1c2ccccc2-c2c1c1cccnc1c(=O)n2C[C@H](O)CO`: the growth with NCI-H23 lung is 56.6%; in the test on NCI-H226 lung, 78.8%; with NCI-H460 lung it was 14.6%; with NCI-H522 lung it was 44.4%; with A549/ATCC NSCLC, 31.9%; with 786-0 renal it was 55.2%. The growth in the test with COLO 205 colon was 53.9%.

As for `O=C(CCCNC(=O)c1nc(-c2ccccc2)n(-c2ccccc2)n1)NO`, the growth with NCI-H23 lung was 101%; in the test with NCI-H226 lung, 85.6%; in the test with NCI-H522 lung it was 75.4%; with A549/ATCC NSCLC, 71.7%; in the test on 786-0 renal it was 92.3%; in the test with COLO 205 colon, 109%.

Take `COc1cc2c3c(n(C4CCN(C)CC4)c(=O)c2cc1OC)-c1cc2c(cc1C3=O)OCO2`: the growth in the test with NCI-H23 lung is 52.4%; with NCI-H226 lung, 60.8%; with NCI-H460 lung it was 19.8%; with NCI-H522 lung, 8.85% (active); in the test on A549/ATCC NSCLC, 55%; in the test with 786-0 renal, 55.4%. Further, the growth in the test with COLO 205 colon was 59.5%.

As to `COc1cc(CNC(=O)C2CSC3(C)c4ccccc4C(=O)N23)cc(OC)c1OC` (centres undefined), the growth was 96.9% with NCI-H23 lung; 99.7% in the test on NCI-H322M lung; 90.1% in the test on HOP-62 NSCLC; 106% in the test with NCI-H460 lung; 88.4% in the test with HOP-92 NSCLC; 68.8% with NCI-H522 lung. Besides, the growth in the test on A549/ATCC NSCLC is 83.1%; in the test with 786-0 renal, 102%; with COLO 205 colon it was 105%.

As to `CCOC(=O)c1sc2ncnc(Nc3ccc4c(cnn4C(=O)Nc4ccccc4)c3)c2c1C`, the growth with NCI-H23 lung was 60.6%; in the test with NCI-H226 lung, 109%; with NCI-H460 lung, 49.2%; in the test with NCI-H522 lung, 64.5%; with A549/ATCC NSCLC it was 56.7%; in the test with 786-0 renal, -2.26% (active). In the test with COLO 205 colon, the growth was 70.1%.

Regarding `Cc1c2cnccc2c(C)c2c1c1cc(O)ccc1n2C(C)C`, the growth with NCI-H23 lung is 0.21% (active); with NCI-H226 lung, 79.3%; in the test on NCI-H460 lung, -10% (active); in the test on NCI-H522 lung it was -9.59% (active); in the test on A549/ATCC NSCLC, 7.74% (active); in the test on 786-0 renal, 5.57% (active). Further, the growth in the test with COLO 205 colon is 17.9%.

Take `O=c1[nH]c(=O)n(C2C[C@H](O)[C@@H](CO)O2)cc1C(F)(F)F` (some centres undefined): the growth in the test with NCI-H23 lung is 98.1%; in the test on NCI-H226 lung, 107%; in the test with NCI-H460 lung, 113%; in the test with A549/ATCC NSCLC, 102%; with 786-0 renal, 101%; in the test on COLO 205 colon it was 113%.

For `C=C/C(C)=C/C[C@]1(C)[C@H](C)[C@@H](OC(=O)CCC)[C@H](O)[C@@]23C(=C[C@H](OC)C[C@@H]12)[C@@H](OC(=O)CCC)O[C@H]3OC(C)=O`, the growth is -15.9% (active) with NCI-H23 lung; -52.9% (active) in the test on NCI-H226 lung; 2.97% (active) with NCI-H460 lung; -80.9% (active) with NCI-H522 lung; 12.5% with A549/ATCC NSCLC; -79.9% (active) in the test on 786-0 renal. Moreover, the growth in the test on COLO 205 colon was -53.3% (active).

For `COc1ccc([C@H]2[C@H](C(=O)Nc3cccnc3)c3ccccc3C(=O)N2c2ccccc2)cc1`, the growth is 90.5% with NCI-H23 lung; 95.9% in the test on NCI-H226 lung; 91.4% with NCI-H460 lung; 82.4% with NCI-H522 lung; 87.8% in the test on A549/ATCC NSCLC; 91.2% in the test on 786-0 renal. For the same molecule, the growth in the test on COLO 205 colon was 63.2%.

In the case of `O=c1c(Br)ccc(Br)cc1Br`, the growth in the test with NCI-H23 lung was -51.8% (active); in the test with NCI-H226 lung it was 97.5%; in the test with NCI-H460 lung, 36.1%; with 786-0 renal it was -29.3% (active); with COLO 205 colon, -70.6% (active).

On to `O=S(=O)(NCCCNc1nccc(-c2cn(-c3ccccc3)nc2-c2ccc(Cl)c(O)c2)n1)c1ccccc1`, for which the growth with NCI-H23 lung was 78.5%; in the test on NCI-H226 lung it was 76.3%; in the test on NCI-H460 lung it was 46.3%; in the test with NCI-H522 lung, 65.6%; in the test on A549/ATCC NSCLC it was 37.3%; with 786-0 renal it was 68%. In the test with COLO 205 colon, the growth was 69.4%.

Consider `CCn1cc(CNc2ccc(C(=O)Nc3ccc4ccccc4c3)cc2)c(C)n1`, for which the growth with NCI-H23 lung is 52.9%; with NCI-H226 lung, 51%; in the test on NCI-H460 lung, 62.9%; with NCI-H522 lung, 74.7%; in the test with A549/ATCC NSCLC it was 63.4%; with 786-0 renal it was 75.3%. In the test with COLO 205 colon, the growth was 69.2%.

Regarding `Brc1ccc2c(c1)-c1ccccc1C1=NCCN12`, the growth with NCI-H23 lung is -8.64% (active); in the test on NCI-H226 lung it was -14.2% (active); in the test with NCI-H460 lung, -47.4% (active); in the test on NCI-H522 lung, -61.9% (active); in the test on A549/ATCC NSCLC it was -18.8% (active); with 786-0 renal, -32.7% (active). Besides, in the test on COLO 205 colon, the growth was -54% (active).

With `CN1CCc2c(sc3nc4n(-c5ccc(Cl)cc5)cnn4c(=O)c23)C1`, the growth in the test on NCI-H23 lung is 91.8%; with NCI-H226 lung, 92.2%; in the test with NCI-H460 lung it was 124%; in the test with NCI-H522 lung it was 94.1%; in the test on A549/ATCC NSCLC, 88.2%; in the test on 786-0 renal, 96.4%. Moreover, the growth in the test on COLO 205 colon is 97.7%.

On to `c1cncc(-c2csc(-c3c[nH]c4ccccc34)n2)c1`, for which the growth in the test with NCI-H23 lung was 84.4%; with NCI-H226 lung, 84.1%; in the test with NCI-H460 lung, 97%; in the test with NCI-H522 lung, 73.5%; in the test with A549/ATCC NSCLC, 78.8%; with 786-0 renal it was 103%. For the same molecule, in the test on COLO 205 colon, the growth is 94.9%.
